This is a sample that favours compounds with a hit; in the whole collection about 11% have one here.
hNpr1 antagonist: blocks ANP-stimulated signaling of human Npr1 receptor | P16066 | HEK293 hNpr1 GloSensor cGMP, ANP-stimulated luminescence | Potency, µM (highest dose often 46.3 µM), inactives show top-dose activity change, negative = inhibition, actives largely listed as inhibitors | actives 1.6% (n = 76,000); calls by dose curve; further: on the % scale 0 is the no-effect control and ±100 the full control effect; nearly all actives have a fitted effect of over 60% in size
Target sequence (P16066 whole entry, looked up): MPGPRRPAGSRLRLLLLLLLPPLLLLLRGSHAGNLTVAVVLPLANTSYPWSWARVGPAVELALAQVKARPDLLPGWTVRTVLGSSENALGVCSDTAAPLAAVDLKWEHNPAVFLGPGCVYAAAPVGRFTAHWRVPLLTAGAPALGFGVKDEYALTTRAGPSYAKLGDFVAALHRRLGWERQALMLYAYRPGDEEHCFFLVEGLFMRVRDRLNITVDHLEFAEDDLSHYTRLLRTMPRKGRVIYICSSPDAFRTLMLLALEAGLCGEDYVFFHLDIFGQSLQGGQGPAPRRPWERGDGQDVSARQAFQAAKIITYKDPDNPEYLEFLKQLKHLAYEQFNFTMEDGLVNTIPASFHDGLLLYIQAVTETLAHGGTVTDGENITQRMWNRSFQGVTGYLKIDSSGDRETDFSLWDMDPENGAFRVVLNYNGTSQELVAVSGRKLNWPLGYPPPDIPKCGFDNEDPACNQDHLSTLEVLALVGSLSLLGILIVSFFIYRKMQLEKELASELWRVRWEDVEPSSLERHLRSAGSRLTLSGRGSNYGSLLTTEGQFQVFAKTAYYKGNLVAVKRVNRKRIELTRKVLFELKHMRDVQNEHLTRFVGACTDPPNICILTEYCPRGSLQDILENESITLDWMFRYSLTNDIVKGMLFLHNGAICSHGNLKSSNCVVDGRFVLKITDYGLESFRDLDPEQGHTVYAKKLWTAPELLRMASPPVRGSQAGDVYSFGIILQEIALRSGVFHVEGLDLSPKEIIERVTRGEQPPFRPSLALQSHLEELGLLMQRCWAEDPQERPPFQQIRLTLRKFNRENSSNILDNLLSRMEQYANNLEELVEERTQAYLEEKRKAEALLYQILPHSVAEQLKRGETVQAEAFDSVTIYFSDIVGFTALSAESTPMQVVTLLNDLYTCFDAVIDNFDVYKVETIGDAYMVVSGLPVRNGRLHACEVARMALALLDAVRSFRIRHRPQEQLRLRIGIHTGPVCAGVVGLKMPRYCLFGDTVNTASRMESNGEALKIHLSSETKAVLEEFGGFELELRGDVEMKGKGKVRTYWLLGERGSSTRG
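Compound pre-incubated 30 min at room temperature on GloSensor-loaded HEK293 cells stably carrying hNpr1 and the pGS-40F cGMP biosensor. Stimulation uses hNppA at 0.1 nM final; luminescence is taken at baseline and 20 min post-agonist.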
HEK cytotox: HEK 293 cell cytotoxicity. HEK 293 viability, ATP luminescence (CellTiter-Glo), 48-72 h. Potency, µM (doses to about 115 µM), for inactives: at the highest dose activity change, negative = cytotoxicity, usual class: inhibitors. actives 6.6% (n = 94,000). AID 1345083; further: on the % scale 0 is the no-effect control and ±100 the full control effect; nearly all actives have a fitted effect of over 60% in size
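Read-out: CellTiter-Glo ATP luminescence. Cells: HEK 293, 250 cells/well. Exposure: 48 or 72 hr, 37 degree Celsius.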
FLuc inh-1: inhibitors of firefly (Photinus pyralis) luciferase | P08659 | Potency, µM (series often up to 115 µM), usual class: inhibitors | purified P. pyralis luciferase, luminescence, biochemical | actives 2.5% (n = 76,000); further: on the % scale 0 is the no-effect control and ±100 the full control effect; nearly all actives have a fitted effect of over 65% in size
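Purified 10nM P. pyralis luciferase with 10uM D-luciferin and 10uM ATP in 50mM Tris acetate pH 7.5, 10mM Mg acetate, 0.01% Tween-20, 0.05% BSA. qHTS titration; luminescence read by CCD imager.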
NIH3T3 tox: NIH 3T3 cell cytotoxicity; NIH 3T3 viability, CellTiter-Glo ATP luminescence, 48-72 h; Potency, µM (top dose mostly 96.7 µM), without a hit: top-dose activity change, negative = cytotoxicity, usual class: inhibitors; actives 4.3% (n = 94,000); AID 1345082; further: on the % scale 0 is the no-effect control and ±100 the full control effect; nearly all actives have a fitted effect of over 55% in size
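Mouse fibroblast NIH 3T3 cells, 400 per well, received compound via pintool and were incubated for 48 or 72 hr prior to CellTiter-Glo ATP luminescence measurement.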
FLuc SDR -ATP: firefly luciferase binding stabilization, ATP absent | AID 1963318 | Purified FLuc-C-HiBiT, Nano-Glo HiBiT luminescence, no ATP | shares compounds with FLuc inh-1 | Potency, µM (highest dose often 32.7 µM), for inactives: at the highest dose activation (signal gain), hits mostly activators | actives 7.8% (n = 1,300); further: nearly all actives have a fitted effect of over 55% in size
FLuc SDR ATP: firefly luciferase binding stabilization, ATP added; shares compounds with FLuc inh-1; actives 8.7% (n = 1,300); AID 1963319; purified FLuc-C-HiBiT + ATP, HiBiT complementation luminescence; Potency, µM (series often up to 32.7 µM), for the others: at the top dose activation (gain of signal), usual class: activators;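 further: signal reports ligand binding via conformational change of the enzyme rather than luciferase catalysis; % of control where 0% means no effect; nearly all actives have a fitted effect of over 55% in size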
FLuc inh-2: firefly luciferase enzyme inhibition | shares compounds with FLuc inh-1 | purified FLuc-C-HiBiT enzyme, luciferin luminescence | Potency, µM (titrated, usually from 32.7 µM), inactives show top-dose activity change, negative = inhibition, usual class: inhibitors | actives 42% (n = 1,300); further: on the % scale 0 is the no-effect control and ±100 the full control effect; nearly all actives have a fitted effect of over 70% in size
* marks the source's active call; other numbers are inactive results; i = inactive; ? = inconclusive; . = not tested or not shown; [ ] = remark or other dose. Unless noted, the call rests on the fitted dose curve; in most records, active means well fitted curve in the direction sought with a large enough effect; inconclusive means small, poorly fitted or top-dose-only effect, or another doubt; inactive means no such curve, though single readings can be large; an effect the other way counts as inactive or inconclusive. Potency means the concentration at half of the fitted maximal effect.

SMILES	hNpr1 antagonist	HEK cytotox	FLuc inh-1	NIH3T3 tox	FLuc SDR -ATP	FLuc SDR ATP	FLuc inh-2
Cc1nnc2ccc(N3CCN(S(=O)(=O)c4cccs4)CC3)nn12	.	-5%	.	-21%	.	.	.
O=C(COc1ccccc1F)Nc1ccc(-c2nc3ccccc3s2)cc1	.	.	.	.	10%	7%	-5%
Cn1ncc2c(C(=O)NCc3ccccn3)cc(-c3ccc(F)cc3)nc21	.	?	.	-19%	.	.	.
Cc1ccc(CN2CCN(C(=O)C3(Cc4cccnc4)CCCCC(=O)N3)CC2)cc1 (stereo unspecified)	-1%	?	i	-14%	.	.	.
O=C(O)Cn1ccc2cc(OCCc3cccc(-c4ccccc4)c3)cnc21	-15%[70.6 µM]	?	i	-34%[138 µM]	.	.	.
O=C1Nc2ccc(/C=C/c3ccccc3)cc2C(=O)N2CC[C@H](NS(=O)(=O)c3cccs3)[C@@H]12	0%	?	?	?	.	.	.
COc1cccc(CN2CCNc3cc(Nc4ccccc4)ncc3C2)c1	-18%[70.6 µM]	40µM*	5.6µM*	40µM*	21%[49.3 µM]	15%[49.3 µM]	?
CCOc1ccc(NC(=O)Nc2cccc(C(=O)O)c2)cc1	.	.	.	.	4.4µM*	0.007µM*	0.0088µM*
CC1(c2ccccc2)N(Cc2ccccc2F)C(=O)OC12CCN(C(=O)CCc1ccccn1)CC2 (stereo unspecified)	3%	?	i	?	.	.	.
CC(C)c1cccc(NC(=O)C2CCN(C(=O)c3ncn4c3COC(c3ccccc3)C4)CC2)c1 (stereo unspecified)	-15%	?	3.5µM*	4%	13%	?	7.9µM*
CN(C)C(=O)N1CCCC(C(=O)N2CCC(c3ccccc3)CC2)C1 (stereo unspecified)	.	-9%	.	-7%	.	.	.
O=C1CC(c2ccccc2)N(C(=O)C2CC2)CCCN(C(=O)c2ccsc2)CCN1 (stereo unspecified)	-3%	2%	i	-8%	.	.	.
CN1CC(=O)N(C2CCNC2)Cc2c1ncnc2N1CCC(N2CCCCC2)CC1 (stereo unspecified)	.	i	.	i	.	.	.
CCC(=O)N1CCc2c(C(=O)NCCOC)cccc21	-1%	12%	i	0%	.	.	.
COc1ccc(Nc2cnc3ccc(-c4cccc(CO)c4)nn23)cn1	-6%[70.6 µM]	?	i	?	.	.	.
CC1(C)[C@H](Cc2cc(COc3ccccc3)on2)C[C@@H]1NC(=O)Nc1ccccc1	-26%[70.6 µM]	?	i	?	.	.	.
COc1ccc(-c2nc3ccccc3s2)cc1NC(=O)c1cc(OC)c(OC)c(OC)c1	.	.	.	.	14%	10%	?
Cc1ccc(C)c(N2CCN(C(=O)c3ccc(NC(=O)c4nsc5ccccc45)cc3)CC2)c1	.	.	.	.	17%	?	?
Clc1ccc2c(c1)-n1cc(-c3ccccc3)nc1CO2	.	.	.	.	16%	11%	-19%
COc1ccccc1-c1[nH]ncc1CN1CCCCCNC(=O)[C@@H]2CCC[C@@H]21	-1%	-3%	i	-15%	.	.	.
CCOc1ccc(NC(=O)Cn2c(-c3ccc(Cl)cc3)nc(C)c(CCO)c2=O)cc1	-1%	-9%	i	i	.	.	.
COc1ccc(C(=O)Nc2cc(C(C)C)c(O)c(S(=O)(=O)c3ccc(Cl)cc3)c2C)cc1	.	.	.	.	12%	12%	?
O=S(=O)(c1ccc(F)c(F)c1)N1CCC(C2CCNC2)CC1 (stereo unspecified)	-2%	?	i	-13%	.	.	.
CNC(=O)c1cc(C)nc2onc(C3CCN([S+](=O)([O-])c4ccccc4)C3)c12 (stereo unspecified)	.	-6%	.	-1%	.	.	.
COc1ccc(C2=NOC3(CCN([S+](=O)([O-])c4cccs4)C3)C2)cc1 (stereo unspecified)	?	?	5.6µM*	?	11%	15%	-10%
SMILES	hNpr1 antagonist	HEK cytotox	FLuc inh-1	NIH3T3 tox	FLuc SDR -ATP	FLuc SDR ATP	FLuc inh-2
CN1Cc2ccccc2N(CC(O)COc2ccccc2)CCC1=O (stereo unspecified)	.	?	.	-2%	.	.	.
COc1ccc(CCNc2nc3ccccc3c3nc(-c4cccc(C)c4)nn23)cc1OC	.	.	.	.	15%	12%	?
CN(C)CCNC(=O)c1ccnc(-c2nnc3ccc(Nc4ccccc4)nn23)c1	0%[70.6 µM]	?	i	i	.	.	.
C=CCO[C@@H]1CCN2C(=O)c3cc(-c4ccccc4)ccc3NC(=O)[C@H]12	-9%[70.6 µM]	-26%[172 µM]	i	-26%[174 µM]	.	.	.
COc1ccc(-c2c(C(=O)NCc3ccccc3F)nc3sccn23)cc1	.	?	.	-28%[138 µM]	.	.	.
CCOC(=O)c1cccc(Nc2nc(-c3ccccc3)no2)c1	-30%	28µM*	1.8µM*	-27%	14%	?	?
CC1(C)[C@H](Cc2cc(CN3CCOCC3)on2)C[C@@H]1N(Cc1ccco1)Cc1ccco1	-28%	?	i	?	.	.	.
CCC(CC)COC(=O)[C@H](C)N[P@](=O)(OC[C@H]1O[C@@](C#N)(c2ccc3c(N)ncnn23)[C@H](O)[C@@H]1O)Oc1ccccc1	.	.	.	.	7%	5%	-6%
COc1ccc(C(=O)Nc2ccc(-c3nc4ccccc4s3)cc2C)cc1Cl	.	.	.	.	10%	8%	-4%
Nc1c(C(=O)Nc2ccc(C(=O)O)cc2)sc2nc3c(cc12)CCCC3	.	.	.	.	11µM*	0.25µM*	0.18µM*
O=C(c1ccc(C(F)(F)F)cc1)N1CCC(c2nn(Cc3ccccc3)c(=O)[nH]2)CC1	13%	-6%	i	?	.	.	.
O=C(Nc1cccc(Br)c1)c1cc(-c2ccc3c(c2)OCCO3)on1	.	.	.	.	?	?	0.99µM*
Cc1noc(C)c1CN1CCC2(CC1)COCCN2C(=O)OCc1ccccc1	-2%[70.6 µM]	?	i	-12%[138 µM]	.	.	.
COc1cccc(CNC(=O)c2cn3cc(-c4cccc(C#N)c4)sc3n2)c1	.	?	.	-21%	.	.	.
O=C1c2cnc(-c3cccc(F)c3)nc2OCCN1c1ccccc1	-29%[70.6 µM]	100µM*	0.89µM*	?	?	?	14µM*
O=C(NCc1ccoc1)c1ccc2nc(-c3ccc(F)cc3)cn2c1	-6%	?	5.6µM*	?	20%	15%	?
CCOCCCNC(=O)C1CCN(Cc2ccccc2-c2ccccc2F)CC1	.	?	.	-24%	.	.	.
COCCN1C(=O)c2ccccc2C(C(=O)Nc2nc3ccccc3s2)C12CCCC2 (stereo unspecified)	-3%	6%	i	-5%	.	.	.
Cc1ccc(-c2cc3c(=O)n(CCNC(=O)c4ccc(N(C)C)cc4)ccn3n2)c(C)c1	-18%	?	2.5µM*	-16%	20%	14%	?
COc1ccc(C(=O)N2CCC(=O)N(C)C[C@H]3COc4cc(OC)ccc4[C@H]32)cc1	.	-17%	.	?	.	.	.
